This is a sample that favours compounds with a hit; in the whole collection about 31% have one here.
CYP2C19 inhib = human CYP2C19 inhibition; inhibition, % at 5 µM; CYP2C19 Supersomes, luciferin-H EGE luminescence, 30 min; actives 21% (n = 96,000);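 active means CYP2C19 inhibition above a set limit at 5 µM in the primary screen, cut at about 50% in these data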
CYP2C9 inhib = blocks human cytochrome P450 2C9; P11712; CYP2C9 Supersomes, luciferin-H conversion, luminescence; inhibition, % at 5 µM; actives 20% (n = 96,000);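 active means blocking of liver enzyme CYP2C9 beyond about 50% at 5 µM, limit read from the data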
CYP2C9 activ = increases human cytochrome P450 2C9 activity. P11712. recombinant CYP2C9, luciferin-H conversion, luminescence; active compounds read high; factor 1 = untreated enzyme, 0 = blocked. activation factor at 5 µM. actives 1.4% (n = 96,000);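 active means activation factor of 2 or more for CYP2C9 at a 5 µM dose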
CYP2C19 activ = increases human CYP2C19 enzyme activity; recombinant CYP2C19, luciferin-H EGE luminescence; active compounds read high; 0 = fully inhibited enzyme, 1 = untreated enzyme; activation factor at 5 µM; 96,000 tested, under 10 active; AID 1025;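 active means activation factor of at least 2 at 5 µM in the primary screen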
Hits are given with their value; – = inactive.

SMILES	CYP2C19 inhib	CYP2C9 inhib	CYP2C9 activ	CYP2C19 activ
COc1ccc(C(=O)Nc2cc(C(F)(F)F)ccc2-n2cncn2)cc1	–	–	–	–
CCc1cccc(NC(=O)CN(C)S(=O)(=O)c2cnc[nH]2)c1	95	95	–	–
O=C(CSc1nnc(-c2ccncc2)n1-c1ccccc1)N1CCN(c2ccc(Cl)cc2)CC1	–	–	–	–
Cc1ccc(NCc2nnc(SCC(=O)NCCc3ccccc3)n2C)cc1	–	–	–	–
CN1C2CCC1/C(=C\c1ccccc1)C(=O)/C2=C\c1ccccc1	–	–	2.2	–
CC(=O)Nc1ccc(S(=O)(=O)NCCc2cc3c(C)ccc(C)c3[nH]c2=O)cc1	–	–	–	–
CCN(CCCCN1C(=O)c2ccccc2C1=O)c1ccc2c(c1)C(=O)N(C)C2=O	–	–	–	–
Cc1cc(C)c(S(=O)(=O)c2ccccc2C)c(OCC(C)(C)C)n1	–	–	–	–
COc1ccc(S(=O)(=O)Nc2ccc(N3CCOCC3)cc2)cc1Br	100.3	95.6	–	–
CCOC(=O)N1CCC(c2cc(=O)n3[nH]ccc3n2)CC1	–	59.1	–	–
CCOC(=O)COc1ccc(/C=C2/SC(=Nc3ccccc3)N(Cc3cccnc3)C2=O)cc1OC	55.3	75.1	–	–
COC(=O)c1c(NC(=O)c2cnccn2)sc2c1CCC2	–	–	–	–
CCOC(=O)C1CCCN(C(=O)c2ccccc2NC(C)=O)C1 (configuration not stated)	–	–	–	–
CCOC(=O)n1c(=O)n(Cc2ccc(Cl)c(Cl)c2)c2ccccc21	51.3	53.3	–	–
CC(=O)NC(CC(=O)Nc1ccc(S(=O)(=O)N2CCCCC2)cc1)c1ccccc1 (configuration not stated)	69	74	–	–
O=C(CSc1nnc(Cc2ccccc2)o1)Nc1ccc2c(c1)OCO2	60	94	–	–
CC1(O)N(Cc2ccccc2)C(=O)OC12CCCCC2 (configuration not stated)	74.2	–	–	–
Cc1ccc(S(=O)(=O)Nc2ccc(S(=O)(=O)Nc3ncccn3)cc2)cc1	–	–	–	–
Cc1cc(Nc2ccccc2)n(C(=O)c2ccccc2)n1	–	–	–	–
Cc1ccc(S(=O)(=O)c2nc(Nc3ccccc3N3CCOCC3)sc2Cl)cc1	–	–	–	–
Cc1cc(C(F)(F)F)nc(SCC(=O)Nc2cc(C)on2)n1	52	–	–	–
Cc1cccc(N2CC(O)=C(c3nc4ccccc4n3C)C2=N)c1	–	–	–	–
O=C(Nc1ccc(OCC(F)(F)C(F)F)c(C(F)(F)F)c1)c1ccccc1O	–	–	–	–
COc1ccc(C(CC(=O)O)NC(=O)COc2ccccc2OC)cc1OC (configuration not stated)	–	–	–	–
COc1cccc(/C=N\n2c(C)nnc2C)c1OC	–	–	–	–
SMILES	CYP2C19 inhib	CYP2C9 inhib	CYP2C9 activ	CYP2C19 activ
Cc1ccc(=O)n(C(C(=O)NCc2ccco2)C(=O)c2ccc(F)cc2)c1 (configuration not stated)	–	–	–	–
CCC1(C)CC(CCNS(=O)(=O)c2ccc(C)cc2)(c2ccc(C)cc2)CCO1 (configuration not stated)	69	53	–	–
Cc1ccc(C)c2[nH]c(=O)c(CCNC(=O)c3ccc4c(c3)OCO4)cc12	–	–	–	–
CN(C(=O)CSc1nc(N)nn1-c1ccccc1)c1ccccc1	84.4	–	–	–
CCOC(=O)n1c(=O)n(Cc2c(Cl)cccc2Cl)c2ccccc21	60.6	–	–	–
O=C(Cc1ccccc1)Nc1cccc(N2CCCC2)c1	–	77	–	–
OCc1nc2ccccc2n1CCCOc1ccccc1	53	–	–	–
O=C(Nc1ccccc1)N(CCCN1CCOCC1)Cc1cccs1	–	–	–	–
COc1ccc(-c2noc(CN(C(=O)c3c(-c4ccccc4Cl)noc3C)C(C)C)n2)cc1	62	57	–	–
C=C(C)CSc1nc(N)cc(=O)[nH]1	–	–	–	–
COc1cccc(NC(=O)CSc2nnc(-c3ccoc3C)n2CC2CCCO2)c1 (configuration not stated)	–	–	–	–
C=CCn1c(CCNC(=O)c2ccccc2F)nnc1SCC(=O)Nc1nc2ccccc2s1	–	59.1	–	–
CS(=O)(=O)N(Cc1ccc(C(=O)NCCSCc2ccco2)cc1)c1ccccc1	55	85	–	–

Screening results (PubChem BioAssay)
